Measured values published in PubChem BioAssay (NCI).
The panel holds about 79,000 compounds, 15% with a hit somewhere; the sample as a whole holds those more often. Rule as the data show it: active = growth inhibition above about 70%; inactive = the rest. Where a SMILES comes first, the peptide text is derived from it. [ ]: non-standard residue; d: D form. The star is where a group is joined. ξ: configuration not given here. Cbz = O=C(OCc1ccccc1)*; Boc = CC(C)(C)OC(=O)*; ξNva = CCCC(N)C(=O)O

What was measured:
[1] = NCI Yeast Anticancer Drug Screen. Data for the rad50 strain (AID 155);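 also: 0% = growth of vehicle-only cultures of the same strain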; settings: S. cerevisiae rad50 strain growth inhibition; at 50.0 µM; active compounds read high
Procedure, shortened: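 Yeast carrying a defined DNA repair defect were exposed to test compounds, and growth was compared with vehicle-treated controls to give percent inhibition.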

[2] = NCI Yeast Anticancer Drug Screen. Data for the mec2-1 strain (AID 157); settings: S. cerevisiae mec2-1 strain, at 50.0 µM, active compounds read high
Procedure, shortened: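 Strain: mec2-1 (DNA repair/cell cycle alteration). Compound exposure, then growth measured; inhibition expressed relative to vehicle.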

[3] = NCI Yeast Anticancer Drug Screen. Data for the sgs1 mgt1 strain (AID 161);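 also: 0% = growth of cultures given vehicle only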; settings: S. cerevisiae sgs1 mgt1 strain, at 50.0 µM, active compounds read high
Procedure, shortened: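 Mutant yeast exposed to compound; growth scored against vehicle-only wells.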

[4] = NCI Yeast Anticancer Drug Screen. Data for the cln2 rad14 strain (AID 165);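 also: 0% = growth equal to vehicle treated cultures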; settings: S. cerevisiae cln2 rad14 strain, at 50.0 µM, active compounds read high
Procedure, shortened: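 Compounds are applied to the cln2 rad14 yeast strain, and growth is then compared with that of vehicle-treated cultures to give inhibition.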

[5] = NCI Yeast Anticancer Drug Screen. Data for the bub3 strain (AID 167); settings: S. cerevisiae bub3 mutant strain, at 50.0 µM, active compounds read high
Procedure, shortened: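 Compounds were applied to a genetically altered yeast strain carrying a cell-cycle control defect. Growth inhibition was scored against vehicle-treated controls.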

[6] = NCI Yeast Anticancer Drug Screen. Data for the mlh1 rad18 strain (AID 175); settings: S. cerevisiae mlh1 rad18 strain growth inhibition; at 50.0 µM; active compounds read high
Procedure, shortened: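 Read-out is yeast growth inhibition, calculated against vehicle-only controls. The compound was applied to a strain engineered with DNA damage repair alterations.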

Measured: growth inhibition

N#Cc1c2c(c(N=P(c3ccccc3)(c3ccccc3)c3ccccc3)n3c1nc1ccccc13)CCCC2
inactive: [1] 44.6% | [2] 5.5% | [3] 14.9% | [4] 41.9% | [5] 30% | [6] 26.9%

COc1cc([N+](=O)[O-])c(C=O)c(C(=O)O)c1OC
inactive: [1] 6.5% | [2] -1.85% | [3] -10.3% | [4] 13.7% | [5] 1.75% | [6] 4.9%

CCC1(CCBr)C(=O)NC(=Nc2ccccc2)NC1=O (stereo unspecified)
inactive: [1] 5.6% | [2] -5.8% | [3] 5.9% | [4] -41.1% | [5] 9.9% | [6] -14.3%

CCCCCC(CC)OC(=O)Nc1cccc2ccccc12 (stereo unspecified)
inactive: [1] 6.05% | [2] 7.2% | [3] 10.7% | [4] -9.15% | [5] -3.35% | [6] 0.1%

Nc1ccc(N=Nc2ccc(N)cc2)cc1
inactive: [1] 12.7% | [2] 6.5% | [3] -13.7% | [4] -8.9% | [5] 11.2% | [6] 2.5%

NC(=O)NNC/C(Cl)=C(\Cl)C(=O)O
inactive: [1] -1.65% | [2] -19.4% | [3] 8.7% | [4] 16.9% | [5] 5.5% | [6] 2.85%

CCOC(=O)C(C)(C)c1ccc(OC)cc1
inactive: [1] -14.2% | [2] -3.6% | [3] -8.6% | [4] -18.9% | [5] 2.6% | [6] -16.2%

COc1c2cccc(Cl)c2cc2c(Cl)cccc12
inactive: [1] 6.3% | [2] -6.15% | [3] 1.3% | [4] 18.8% | [5] -11.2% | [6] 12.5%

NC(CCC(=O)NC1(C(=O)O)C2CC3CC(C2)CC1C3)C(=O)O (stereo unspecified)
inactive: [1] 6% | [2] -0.1% | [3] -5% | [4] -18% | [5] -4.4% | [6] 4.85%

NC1(C(=O)O)CCCCC1
inactive: [1] -11.3% | [2] -7.5% | [3] -30.7% | [4] -34.7% | [5] -12.9% | [6] -18.4%

CCOC(=O)NC(NC(=O)OCC)c1ccc(OC)cc1
inactive: [1] -7.7% | [2] -1.95% | [3] 1.75% | [4] 42.7% | [5] -6.55% | [6] -10.1%

CCOc1ccc2c(c1)C(C)(C)CCC2(C)C
inactive: [1] 3.55% | [2] -7.75% | [3] -5.9% | [4] -38.5% | [5] 1.4% | [6] 6.05%

Cc1ccc(S(=O)(=O)NNC(=O)Nc2cccc(C(F)(F)F)c2)cc1
inactive: [1] 24.4% | [2] -18% | [3] 18.1% | [4] -2.15% | [5] -0.3% | [6] 54.7%

CC1CC[N-]CC1.CC1CC[N-]CC1.[Cl][Pt+2][Cl]
inactive: [1] -19.9% | [2] -6.7% | [3] -17.6% | [4] -34% | [5] -2.2% | [6] 5.8%

O=C1c2ccccc2-c2nc(-c3ccncc3)cc3c2c1nc1ccccc13
inactive: [1] 25.6% | [2] 18.4% | [3] 27.2% | [4] 11.1% | [5] 14.1% | [6] 34.4%

O=C(CCc1n[nH]c(=S)o1)Nc1ccccc1
inactive: [1] 18.4% | [2] 17.4% | [3] 30.4% | [4] 15.8% | [5] 14.1% | [6] 35.3%

O=C(/C=C/c1ccccc1)c1ccc(Oc2ccccc2)cc1
inactive: [1] -13.2% | [2] -12.8% | [3] -12.9% | [4] -39.5% | [5] 7.5% | [6] -14.8%

CCCCCCCCCCC(C(=O)O)C1(C(=O)O)CCC(=O)O1 (stereo unspecified)
inactive: [1] -15.7% | [2] -32.4% | [3] -5.8% | [4] 11.4% | [5] -9.4% | [6] -5.25%

COC(=O)C(Cc1c[nH]c2ccccc12)NC(=O)C(Cc1c[nH]c2ccccc12)NC(=O)C(Cc1c[nH]c2ccccc12)NC(=O)OC(C)(C)C (stereo not drawn) (Boc-Trp-Trp-Trp-OMe; configuration not given here)
inactive: [1] -22.9% | [2] -16.6% | [3] -2.45% | [4] 10% | [5] -3.6% | [6] 1.5%

CC(=O)O[C@H]1C[C@H]2CC[C@@]1(C)C2(C)C
inactive: [1] 0.85% | [2] -4.45% | [3] -5.55% | [4] -24.8% | [5] -1.1% | [6] 7.95%

O=C1CCCCCCCC(=O)Nc2ccc3nc4ccccc4c(c3c2)SCCCCCCCCCSc2c3ccccc3nc3ccc(cc23)N1
inactive: [1] 27.7% | [2] -13.2% | [3] -6.75% | [4] -13.2% | [5] -6.5% | [6] 4.2%

CC(=O)c1ccc(C(=O)c2cccnc2)cc1
inactive: [1] -17% | [2] -9.2% | [3] -0.4% | [4] -49.3% | [5] -14.7% | [6] 7.4%

CC1=CC2C3C(=O)NC(=O)C3C1C1C3C(=O)NC(=O)C3C21 (stereo unspecified)
inactive: [1] -25% | [2] -3.9% | [3] 1.2% | [4] -18.6% | [5] 2.45% | [6] 16.4%

CCCC(NC(=O)OCc1ccccc1)C(=O)NCC(=O)NCC(=O)OC (stereo not drawn) (Cbz-[ξNva]-Gly-Gly-OMe)
inactive: [1] -30.8% | [2] 0.15% | [3] 12.2% | [4] 30.9% | [5] 0.5% | [6] 11.3%

OCCSC(SCCO)=C(SCCO)SCCO
inactive: [1] 9.85% | [2] -15.7% | [3] -1.55% | [4] -13.2% | [5] 1.35% | [6] 2.75%

CNCCC1CCCCCC1
inactive: [1] 1.8% | [2] 5.45% | [3] -1.15% | [4] -13.5% | [5] 10.9% | [6] -2.8%

COCC(OC)C(Cl)C(=O)Nc1ccc(Br)cc1 (stereo unspecified)
inactive: [1] 14.6% | [2] 31.1% | [3] 15.2% | [4] -14.4% | [5] 28.9% | [6] 10.8%

CC(CCc1nc2ccccc2[nH]1)c1nc2ccccc2[nH]1 (stereo unspecified)
inactive: [1] -18.6% | [2] 2.05% | [3] -0.8% | [4] 18.1% | [5] 14.8% | [6] 17.4%

O=C1CCC2(C=Nc3ccccc32)C2Cc3ccccc3N12 (stereo unspecified)
inactive: [1] -27.3% | [2] -11.8% | [3] -6.8% | [4] 3.75% | [5] 8.05% | [6] -29.7%

CCOC(=O)C(Cl)(NC(=O)OCc1ccccc1)C(F)(F)F (stereo unspecified)
inactive: [1] -21.8% | [2] 0% | [3] 7.15% | [4] 22.5% | [5] 6.7% | [6] -56.1%

CC(=O)CC(=O)Nc1ccc(NC(=O)CC(C)=O)cc1
inactive: [1] -13.5% | [2] -30.9% | [3] -21.1% | [4] -0.55% | [5] -23.5% | [6] -15.9%

Cc1nc2ccccn2c1N=Nc1ccc(C(=O)NN)cc1
inactive: [1] 7.3% | [2] -15.1% | [3] 0.1% | [4] 10.8% | [5] -10.8% | [6] -18.4%

ClCc1ccc(CCc2ccc(CCl)cc2)cc1
inactive: [1] 17.9% | [2] -17.9% | [3] 22.6% | [4] -44.9% | [5] 16.3% | [6] 8.15%

NCc1ccc(O)c(O)c1
inactive: [1] -13.9% | [2] 19.9% | [3] 15.3% | [4] 13% | [5] 5.6% | [6] 10.1%

CS(=O)(=O)OC1CCC2CCCC1(C(=O)O)C2 (stereo unspecified)
inactive: [1] 2.4% | [2] -6.6% | [3] -0.75% | [4] -30% | [5] -5.2% | [6] 9.25%

CN(C)C1=NC(c2ccccc2)(c2ccccc2)C(=O)N1
inactive: [1] -17.4% | [2] -8.15% | [3] -3.15% | [4] -40.5% | [5] -6.35% | [6] -23.4%

Cn1nc(-c2cccc(-c3nn(C)c(=NCCO)s3)n2)sc1=NCCO
inactive: [1] -29.8% | [2] -25.4% | [3] -51% | [4] -6.7% | [5] -28.1% | [6] -40.6%

CCCSS[C@H]1NC(=O)[C@H]1NC(=O)COc1ccccc1
inactive: [1] 31.1% | [2] 8.5% | [3] 1.4% | [4] 3.05% | [5] 19.1% | [6] -3.6%

COc1ccccc1C(=O)c1ccccc1
inactive: [1] -27.4% | [2] -7.3% | [3] -3.4% | [4] -14.9% | [5] -20.1% | [6] -11.2%

COc1ccc(N2C(=O)C3c4[nH]c5ccc(OC)cc5c4C4CCC(C(C)(C)C)CC4C3C2=O)cc1 (stereo unspecified)
inactive: [1] 22.1% | [2] 12.6% | [3] -5.45% | [4] -24% | [5] 16.1% | [6] 20.5%

CC(C)(C)NC(=O)Oc1cccnc1
inactive: [1] 7.1% | [2] -4.6% | [3] -12.6% | [4] -42.4% | [5] 27.6% | [6] 8%
